Most compounds without a hit are left out; they make up all but 3% or so of the library.
OvCa metastasis: ovarian cancer metastasis inhibition, 3D TME model. SKOV3ip1-GFP adhesion/invasion on 3D omental model, fluorescence. Potency, µM (titrated, usually from 45.8 µM), for inactives: top-dose activity change, negative = inhibition, most hits filed as inhibitors. hit rate 0.1% among 46,000;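 further: potency means the concentration at half of the fitted maximal effect; plate controls were DMSO wells for no effect and tomatine positive control wells for full effect; nearly all actives have a fitted effect of over 65% in size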
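Adhesion/invasion was scored as fixed GFP-labeled SKOV3ip1 cell counts (488/509 nm), normalized to DMSO and tomatine controls. Cancer cells in serum-free medium, with four compound doses (0.36-46 umol/L), sat 2 hr at RT then 16 hr at 37 C on a 48 hr fibroblast/mesothelial/ECM culture.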
p53null 39C kill: selectivity test: cytotoxicity in p53 null cells, nonpermissive temperature. H1299 p53-null (neo) cells, 39C, ATPlite viability, 24 h. Potency, µM (highest dose often 46.1 µM), for the others: top-dose activity, negative = cell killing, hits mostly cytotoxic. hit rate 0.97% among 55,000. AID 904;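 further: potency means the concentration at half of the fitted maximal effect; 0% = DMSO only and -100% = full killing by 100 µM tamoxifen; nearly all actives have a fitted effect of over 50% in size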
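H1299 lung cancer cells, p53-null (H1299-neo) or expressing p53 A138V (H1299-p53A138V), were plated overnight at 37C, then exposed to compounds at up to 46 uM for 24 hr at 39C. Viability was read by ATP-based luminescence.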
S16 F2sN tox: cytotoxicity in S16 Pmp22-F2sN Schwann cells | AID 1508642 | hit rate 0.48% among 43,000 | Potency, µM (titrated, usually from 57.5 µM), without a hit: top-dose activity change, negative = cytotoxicity, hits mostly cytotoxic | S16 Pmp22-F2sN Schwann cells viability, CellTiter-Glo, 24 h; further: potency means the concentration at half of the fitted maximal effect; on the % scale 0 is the no-effect control and ±100 the full control effect; nearly all actives have a fitted effect of over 65% in size
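Seed 500-1,000 S16 Pmp22-F2sN cells per well in phenol-red-free DMEM with 10% heat-inactivated FBS; pin-add 23 nL compound; incubate 24 h at 37C; add CellTiter-Glo, wait 15 min protected from light; read luminescence.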
p53null 32C tox: selectivity test: cytotoxicity in p53 null cells, permissive temperature. H1299-neo p53 null cells, ATP luminescence, 24 h, 32C. Potency, µM (doses to about 46.1 µM), for the others: at the highest dose activity change, negative = cytotoxicity, most hits filed as cytotoxic. hit rate 0.62% among 55,000. AID 903;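 further: potency means the concentration at half of the fitted maximal effect; 0% = DMSO only and -100% = full killing by 100 µM tamoxifen; nearly all actives have a fitted effect of over 55% in size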
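ATP-content luminescence in p53-null H1299-neo cells after 24 h compound exposure (up to 46 uM) at 32C permissive temperature; 0% and 100% killing set by DMSO and 100 uM tamoxifen; Hill-equation AC50.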
pS6 MEF inh: mTORC1 pathway inhibition measured by phospho-rpS6; Potency, µM (highest dose often 38.3 µM), for the others: top-dose activity change, negative = inhibition, hits mostly inhibitors; hit rate 0.78% among 44,000; AID 493208; Tsc2-/- p53-/- MEF, phospho-rpS6 immunofluorescence/PI, 24 h;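 further: potency means the concentration at half of the fitted maximal effect; plate controls were DMSO for no effect and rapamycin for full effect; nearly all actives have a fitted effect of over 50% in size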
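Immunofluorescence of rpS6 phosphorylation in Tsc2-/-, p53-/- MEFs after 24 h compound exposure, normalized to propidium iodide signal. Activity is expressed as % positive cells, thresholded with 7.5 nM rapamycin.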
PMP22 txn prim: modulates PMP22 transcription in S16 Schwann cells | S16 Pmp22-F2sN Schwann cells, FLuc/NLuc coincidence luminescence, 24 h | Potency, µM (top dose mostly 57.5 µM), for inactives: at the top dose activity change, negative = inhibition, hits mostly inhibitors | hit rate 2% among 43,000; active means clear falling dose curves in both reporters; inconclusive means both reporters move, but less clearly or upward; inactive means either reporter flat; the % is the NLuc reporter signal; further: potency means the concentration at half of the fitted maximal effect; on the % scale 0 is the no-effect control and ±100 the full control effect
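Luminescent read-out of sequential FLuc and NLuc signals from a reporter embedded in the Pmp22 3' UTR of S16 Schwann cells, taken after 24 h compound exposure at 37C; compounds reducing both signals score as inhibitors of expression.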
NLuc saturating: counter-screen for PMP22 expression modulators: NanoLuc inhibition, saturating substrate | AID 1508638 | Potency, µM (top dose mostly 57.5 µM), inactives show at the highest dose activity change, negative = inhibition, most hits filed as inhibitors | hit rate 4% among 690 | Secreted NLuc enzyme (filtered S16 cell medium), Nano-Glo luminescence | shares compounds with PMP22 txn prim; further: potency means the concentration at half of the fitted maximal effect; on the % scale 0 is the no-effect control and ±100 the full control effect
NLuc Km ctr: inhibits NanoLuc under Km conditions, PMP22 counter-screen. shares compounds with PMP22 txn prim. secreted NLuc enzyme, coelenterazine luminescence, Km conditions. Potency, µM (doses to about 57.5 µM), for inactives: top-dose activity change, negative = inhibition, usual class: inhibitors. hit rate 5% among 690. AID 1508639; further: potency means the concentration at half of the fitted maximal effect; on the % scale 0 is the no-effect control and ±100 the full control effect
FLuc counter: firefly luciferase enzyme inhibition artifact for PMP22 screen; 690 tested, under 10 active; Potency, µM (highest dose often 57.5 µM), inactives show at the highest dose activity, negative = inhibition, actives largely listed as inhibitors; purified P. pyralis FLuc, luminescence, 10 min; AID 1508640; shares compounds with PMP22 txn prim; further: % of control where 0% means no effect
Target sequence (P08659 whole entry, looked up): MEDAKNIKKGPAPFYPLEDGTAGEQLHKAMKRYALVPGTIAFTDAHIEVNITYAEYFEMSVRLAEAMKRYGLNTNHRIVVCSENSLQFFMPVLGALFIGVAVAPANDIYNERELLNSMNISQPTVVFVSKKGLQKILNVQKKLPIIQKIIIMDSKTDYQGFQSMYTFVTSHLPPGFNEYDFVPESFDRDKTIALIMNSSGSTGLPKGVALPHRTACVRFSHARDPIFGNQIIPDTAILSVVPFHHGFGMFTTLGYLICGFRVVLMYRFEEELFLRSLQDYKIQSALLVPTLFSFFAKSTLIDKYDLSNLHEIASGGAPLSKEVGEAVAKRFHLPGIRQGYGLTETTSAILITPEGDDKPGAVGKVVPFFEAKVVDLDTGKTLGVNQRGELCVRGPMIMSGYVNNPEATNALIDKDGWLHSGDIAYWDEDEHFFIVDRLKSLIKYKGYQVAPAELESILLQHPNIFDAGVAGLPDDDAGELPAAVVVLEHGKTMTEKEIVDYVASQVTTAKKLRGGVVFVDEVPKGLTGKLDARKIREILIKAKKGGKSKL
S16 viab conf: confirmation of cytotoxicity in S16 Pmp22-F2sN Schwann cells (luciferase reporters placed in the Pmp22 gene); shares compounds with PMP22 txn prim; S16 Schwann cells viability, CellTiter-Glo ATP luminescence, 24 h; Potency, µM (titrated, usually from 57.5 µM), for the others: top-dose activity change, negative = viability loss, most hits filed as cytotoxic; hit rate 7% among 690; further: potency means the concentration at half of the fitted maximal effect; on the % scale 0 is the no-effect control and ±100 the full control effect
PMP22 txn cnf: confirmation of modulators of PMP22 gene transcription in S16 cells. shares compounds with PMP22 txn prim. S16 Schwann cells Pmp22-F2sN, dual luciferase, 24 h. Potency, µM (series often up to 57.5 µM), inactives show at the top dose activity change, negative = inhibition, hits mostly inhibitors. hit rate 22% among 690. AID 1508646; active means clear falling dose curves in both reporters; inconclusive means both reporters move, but less clearly or upward; inactive means either reporter flat; the % is the FLuc reporter signal; further: potency means the concentration at half of the fitted maximal effect
Numbers without * were called inactive; i = inactive; ? = inconclusive; . = not tested or not shown. Unless noted, the call rests on the fitted dose curve; in most records, active means well fitted curve in the direction sought with a large enough effect; inconclusive means small, poorly fitted or top-dose-only effect, or another doubt; inactive means no such curve, though single readings can be large; an effect the other way counts as inactive or inconclusive.

SMILES	OvCa metastasis	p53null 39C kill	S16 F2sN tox	p53null 32C tox	pS6 MEF inh	PMP22 txn prim	NLuc saturating	NLuc Km ctr	FLuc counter	S16 viab conf	PMP22 txn cnf
CCNc1nc2c(c(=O)n(C)c(=O)n2C)n1Cc1ccc(F)cc1	-1%	7%	?	-2%	?	?	.	.	.	.	.
COc1ccc(CCNC(=O)c2ccc(Cn3c(=O)c4ccccc4n(Cc4cccc(Cl)c4)c3=O)cc2)cc1OC	118%	20%	7%	15%	12%	?	-16%	3%	1%	3%	3%
CCn1cc(C(=O)NCCc2ccc(OC)c(OC)c2)c(=O)c2cc(S(=O)(=O)N3CCCCCC3)ccc21	6%	-10%	?	16%	1%	?	?	?	-10%	-3%	-54%
Cc1ccc(C)n1-c1nnc(N2CCCC(C(=O)Nc3ccccc3Br)C2)s1 (centres undefined)	-9%	0%	-12%	4%	-9%	17µM*	-17%	?	0%	14%	-20%
CC(C)OC(=O)CCCC=CC[C@@H]1[C@H](C=C[C@@H](O)COc2cccc(C(F)(F)F)c2)[C@H](O)C[C@@H]1O	-22%	.	.	.	.	.	.	.	.	.	.
CC(=O)OCC#CCSc1nnc(-c2cccc(Br)c2)o1	-7%	-3%	10%	-6%	3%	9.2µM*	?	?	-12%	?	?
CCOC(=O)c1ccc(N2C(=O)c3n[nH]c(-c4cccs4)c3C2c2ccc(O)c(OC)c2)cc1 (centres undefined)	i	42%	?	17%	?	16µM*	?	?	-9%	-19%	?
O=C(Nc1cccc(C(F)(F)F)c1)c1cc(-c2ccc(Cl)cc2)on1	17%	16%	21%	1%	-25%	-23%	.	.	.	.	.
CN(C)CC=CC(=O)Nc1cc2c(Nc3ccc(F)c(Cl)c3)ncnc2cc1O[C@H]1CCOC1	-8%	.	.	.	.	.	.	.	.	.	.
CCC1CCCCN1CCCNC(=O)c1ccc2c(c1)N(Cc1ccccc1F)C(=O)c1ccccc1S2(=O)=O (centres undefined)	-17%	?	?	-2%	?	8.9µM*	-21%	4%	-14%	?	?
O=C(Nc1ccc(C(=O)N2CCN(c3ccc(F)cc3)CC2)cc1)c1nsc2ccccc12	14%	-14%	?	0%	17%	-32%	.	.	.	.	.
CCC[C@@H](NC(=O)[C@@H]1[C@H]2CCC[C@@H]2CN1C(=O)[C@@H](NC(=O)[C@@H](NC(=O)c1cnccn1)C1CCCCC1)C(C)(C)C)C(=O)C(=O)NC1CC1	-8%	.	.	.	.	.	.	.	.	.	.

High-throughput results from PubChem.
